# miR-122 inh = raises miR-122 sensor activity in Huh7 cells. 340,000 compounds, 0.14% hits. AID 623901. Huh7 psiCHECK-miR122 Renilla luciferase sensor, 48 h. activation, % at 12.5 µM;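 active = mean activation of 30% or more, with every replicate also reaching 30%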;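 note: higher luciferase signal means stronger suppression of miR-122 activity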
# Hits are given with their value; - = inactive. The full list was thinned out, with hits kept by preference.
SMILES,miR-122 inh
C/C=C/c1ccc2c(c1)O[C@@H](CN(C)C(=O)c1cccnc1)[C@@H](C)CN([C@@H](C)CO)S2(=O)=O,-
COc1ccc(C#Cc2ccc3c(c2)O[C@H](CN(C)C(=O)CN2CCOCC2)[C@H](C)CN([C@@H](C)CO)S3(=O)=O)cc1,54
c1cnc(N2CCN(Cc3c[nH]c4ccccc34)CC2)nc1,38
C[C@@H]1CN([C@@H](C)CO)S(=O)(=O)c2ccc(-c3ccccc3F)cc2O[C@@H]1CN(C)Cc1cccnc1,49
C[C@H](CO)N1C[C@H](C)[C@@H](CN(C)Cc2ccc(Cl)c(Cl)c2)Oc2c(NS(=O)(=O)c3ccccc3)cccc2C1=O,-
C[C@@H]1CN([C@H](C)CO)C(=O)Cc2cc(N(C)C)ccc2O[C@@H]1CN(C)Cc1ccc(C(=O)Nc2ccccc2N)cc1,-
Cc1cccc(C)c1NC(=O)CSCC(=O)c1ccc(O)c(O)c1,35
COCC(=O)N(C)C[C@@H]1Oc2cc(-c3cncnc3)ccc2S(=O)(=O)N([C@H](C)CO)C[C@@H]1C,-
O=S(=O)(Nc1ccc2ccccc2c1)c1ccccc1,-
COCC(=O)N(C)C[C@@H]1Oc2ncc(C#Cc3ccncc3)cc2C(=O)N([C@@H](C)CO)C[C@H]1C,-
CO[C@@H]1CN(C)C(=O)c2ccc(NC(=O)c3cc(C)on3)cc2OC[C@@H](C)N(S(=O)(=O)c2ccccc2)C[C@H]1C,-
C[C@H](CO)N1C[C@H](C)[C@H](CN(C)C(=O)C2CC2)Oc2cc(C#Cc3cccnc3)ccc2S1(=O)=O,-
CC(C)C#Cc1ccc2c(c1)O[C@H](CN(C)C(=O)c1ccccc1)[C@@H](C)CN([C@H](C)CO)S2(=O)=O,-
COc1ccc(-c2cnc3c(c2)C(=O)N([C@H](C)CO)C[C@H](C)[C@@H](CN(C)C(=O)Cc2ccccc2)O3)cc1,-
C[C@H]1CN([C@@H](C)CO)C(=O)c2cc(Br)cnc2O[C@@H]1CN(C)Cc1ccc2c(c1)OCO2,-
C[C@@H]1CN([C@H](C)CO)C(=O)c2cc(N(C)C)ccc2O[C@@H]1CN(C)S(=O)(=O)c1ccc(Cl)cc1,-
COCC(=O)N(C)C[C@H]1Oc2cc(C#Cc3cccnc3)ccc2S(=O)(=O)N([C@@H](C)CO)C[C@H]1C,59
Cc1ccc(S(=O)(=O)NCC[C@@H]2CC[C@@H](NC(=O)c3cnccn3)[C@H](CO)O2)cc1,-
COc1ccc(S(=O)(=O)Nc2ccc3c(c2)C(=O)N([C@@H](C)CO)C[C@H](C)[C@H](CN(C)C(=O)Nc2ccccc2)OCCCC[C@@H](C)O3)cc1,-
COc1ccc(-c2cnc3c(c2)C(=O)N([C@@H](C)CO)C[C@@H](C)[C@H](CN(C)Cc2ccccn2)O3)cc1,-
CC(C)C#Cc1ccc2c(c1)O[C@H](CN(C)C(=O)CN(C)C)[C@H](C)CN([C@H](C)CO)S2(=O)=O,-
C[C@@H]1CN([C@@H](C)CO)S(=O)(=O)c2ccc(C#Cc3cccnc3)cc2O[C@@H]1CN(C)C(=O)C1CC1,-
CCO/C=C1\N=C(c2ccc(F)cc2)OC1=O,60
CC(=O)N(C)C[C@@H]1Oc2cc(C#CC3(O)CCCC3)ccc2S(=O)(=O)N([C@H](C)CO)C[C@@H]1C,-
COc1cc(C(=O)Nc2ccc(S(=O)(=O)N3CCCCC3C)cc2)cc(OC)c1OC (stereo not drawn),46
SMILES,miR-122 inh
C/C=C/c1cnc2c(c1)C(=O)N([C@@H](C)CO)C[C@H](C)[C@@H](CN(C)S(=O)(=O)c1cccs1)O2,-
CCC(=O)Nc1ccc(S(=O)(=O)NCCc2ccccc2)cc1,-
COc1ccc(Oc2ccc(N/C=C3\CCCC3=O)cc2)cc1,36
CCCNC(=O)N(C)C[C@H]1Oc2cc(C#Cc3cccc(F)c3)ccc2S(=O)(=O)N([C@H](C)CO)C[C@@H]1C,-
CC(C)CC#Cc1ccc2c(c1)O[C@H](CN(C)C(=O)C1CCOCC1)[C@@H](C)CN([C@@H](C)CO)S2(=O)=O,-
C[C@H](CO)N1C[C@H](C)[C@@H](CN(C)C(=O)CN(C)C)Oc2ncc(C#C[C@@H](C)O)cc2C1=O,-
CCCC(=O)Nc1ccc2c(c1)OC[C@H](C)N(C(C)=O)C[C@@H](C)[C@@H](OC)CN(C)C2=O,-
CC(C)C#Cc1cnc2c(c1)C(=O)N([C@@H](C)CO)C[C@H](C)[C@H](CN(C)Cc1ccccn1)O2,-
COc1ccc(-c2cnc3c(c2)C(=O)N([C@@H](C)CO)C[C@H](C)[C@@H](CN(C)Cc2ccccn2)O3)cc1,-
C/C=C/c1ccc2c(c1)O[C@H](CN(C)C(=O)c1cccnc1)[C@H](C)CN([C@H](C)CO)S2(=O)=O,-
COCC#Cc1ccc2c(c1)O[C@@H](CN(C)C(=O)C1CCCCC1)[C@@H](C)CN([C@H](C)CO)S2(=O)=O,-
C/C=C/c1cnc2c(c1)C(=O)N([C@H](C)CO)C[C@H](C)[C@@H](CN(C)S(=O)(=O)c1ccc(C)cc1)O2,-
C[C@@H]1CN([C@@H](C)CO)C(=O)Cc2cc(NC(=O)Nc3cccc4ccccc34)ccc2O[C@@H]1CN(C)C(=O)NC1CCCCC1,-
COCC#Cc1cnc2c(c1)C(=O)N([C@@H](C)CO)C[C@@H](C)[C@H](CN(C)Cc1ccccc1)O2,-
